Experimental findings from PubChem BioAssay (EPA / NIEHS) are described below.

The structures appear in SMILES notation. Several values for one entry are separate records, joined by “and”; a condition that tells them apart may be missing. Equal entries are not always repeated. Records with an inconclusive call do not appear. Some compounds were tested as several samples or in several runs, with calls that do not always agree. Activity calls are given as the source filed them. How the source made its calls, unless noted: active means hit-call score of the fitted dose curve at least 0.9, where 1 is the maximum; inactive means score below 0.9.

The nature of experiment [1]: CCTE_Mundy_HCI_Cortical_NOG_NeuronCount: CCTE's Neurite Outgrowth Assay in rat cortical cells for Neuron Count, Mundy Lab (AID 2284236; active means hit-call score of the fitted dose curve at least 0.9, where 1 is the maximum;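 further: neurons counted by imaging betaIII-tubulin and Hoechst stained cortical cells; cells exposed to compound for about 48 hours before fixation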). In outline: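 Read-out: neuron number by high-content imaging of betaIII-tubulin (Alexa Fluor-488) and Hoechst-labelled rat primary cortical cells.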
Experiment [2] in a line: CCTE_Mundy_HCI_Cortical_NOG_BPCount: CCTE's Neurite Outgrowth Assay in rat cortical cells for Branch Point Count, Mundy Lab (AID 2284237).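 Further: branch points counted about two days after chemical exposure.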 In outline: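 Measured 50.33 h after dosing, this morphology endpoint uses rat primary cortical cultures labelled for betaIII-tubulin. Branch points are quantified by high-content imaging, with DMSO as negative control and baseline.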

Experiment [3] in a line: CCTE_Mundy_HCI_hNP1_Casp3_7: CCTE's Caspase-Glo 3/7 Assay in human neuroprogenitor cells for Apoptosis, Mundy Lab (AID 2284240). In short, it runs like this: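 Apoptosis is scored by activated caspase-3/7 luminescence in WA09-derived neural progenitor cells, measured 26.5 h after chemical dosing. Values represent gain of signal relative to DMSO vehicle.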
The nature of experiment [4]: CCTE_Mundy_HCI_hNP1_CellTiter: CCTE's Cell Titer-Glo 2 Assay in human neuroprogenitor cells for Viability, Mundy Lab (AID 2284241; active means hit-call score of the fitted dose curve at least 0.9, where 1 is the maximum;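 on AC50: a hit is a drop in ATP luminescence versus DMSO meaning reduced viability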). In short, it runs like this:
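Human neural progenitor cells (hNP1, WA09-derived) were plated on poly-L-ornithine/laminin and grown 40 to 44 hours at 37 °C, 5% CO2 before chemical addition. Twenty-four hours later, ATP was measured by CellTiter-Glo luminescence; loss of signal versus DMSO indicates reduced viability.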

The nature of experiment [5]: CCTE_Mundy_HCI_Cortical_Synap_Neur_Matur_NeuronCount: CCTE's Synaptogenesis and Neurite Maturation Assay in rat cortical cells for Neuron Count, Mundy Lab (AID 2284242; active means hit-call score of the fitted dose curve at least 0.9, where 1 is the maximum;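 further: neuron number from Hoechst nuclei and MAP2 staining by high-content imaging; hits reduce neuron count versus DMSO baseline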). In short, it runs like this: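 Imaging-based neuron count in rat cortical cultures after chemical exposure from DIV 7 to DIV 12, with AraC added at DIV 5. Activity is fitted relative to DMSO.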
Read-out in experiment [6]: Collagen I, COL1A1 (gene 1277)
Put plainly: BSK_MyoF_CollagenI: BioMAP Diversity Plus: MyoF Assay for Collagen I Biomarker Activity (AID 2284238). The conditions noted are these: primary human lung fibroblasts. In short, it runs like this: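 Human lung fibroblasts were exposed to test chemical for 24 h, then Collagen I was quantified by ELISA. Activity was fitted in the increasing direction against DMSO as the negative control and baseline.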

Read-out in experiment [7]: Collagen III, COL3A1 (gene 1281)
Put plainly: BSK_MyoF_CollagenIII: BioMAP Diversity Plus: MyoF Assay for Collagen III Biomarker Activity (AID 2284239). To be noted: primary human lung fibroblasts. In outline:
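Human lung fibroblasts were dosed with chemicals and, 24 hours later, collagen III was measured by ELISA. Activity was fitted in the positive direction against the DMSO negative-control baseline.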

Read-out in experiment [8]: Interleukin 17F (IL17F), IL17F (gene 112744)
Put plainly: BSK_BT_xIL17F: BioMAP Diversity Plus: BT Assay for Interleukin 17F (IL17F) Biomarker Activity (AID 2284243). To be noted: primary human B cells with PBMC. In short, it runs like this:
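B cell/PBMC co-culture (human primary), 24 h compound exposure; sIL-17F by Luminex xMAP; gain-of-signal fit vs DMSO baseline.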

Read-out in experiment [9]: Actin alpha 1 (ACTA1), ACTA1 (gene 58)
Put plainly: BSK_MyoF_ACTA1: BioMAP Diversity Plus: MyoF Assay for Actin alpha 1 (ACTA1) Biomarker Activity (AID 2284244). To be noted: primary human lung fibroblasts. In short, it runs like this: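 Measured by ELISA: alpha-smooth muscle actin in human primary lung fibroblasts 24 h after dosing, with DMSO as baseline and upward signal change as the fitted direction.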

Read-out in experiment [10]: Interleukin 2 (IL2), IL2 (gene 3558)
Put plainly: BSK_BT_xIL2: BioMAP Diversity Plus: BT Assay for Interleukin 2 (IL2) Biomarker Activity (AID 2284245). The conditions noted are these: primary human B cells with PBMC. In short, it runs like this: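 Secreted interleukin-2 from human B cell/PBMC co-cultures, measured 24 h post-dosing by Luminex multiplex immunoassay. Upward-direction curve fitting against DMSO baseline.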

Read-out in experiment [11]: Basic fibroblast growth factor (bFGF), FGF2 (gene 2247)
Kind of experiment: BSK_MyoF_bFGF: BioMAP Diversity Plus: MyoF Assay for Basic fibroblast growth factor (bFGF) Biomarker Activity (AID 2284246). To be noted: primary human lung fibroblasts. In short, it runs like this:
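In this multiplexed cell system, lung fibroblasts (human primary) receive test chemical for 24 h before ELISA detection of bFGF; DMSO defines baseline and the analysis direction is positive.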

Read-out in experiment [12]: Collagen IV, COL4A1 (gene 1282)
Kind of experiment: BSK_MyoF_CollagenIV: BioMAP Diversity Plus: MyoF Assay for Collagen IV Biomarker Activity (AID 2284247). The conditions noted are these: primary human lung fibroblasts. In outline: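 Activity is scored as a signal increase over DMSO in an ELISA for Collagen IV, measured on human lung fibroblasts at 24 h after chemical treatment. Cytotoxicity is checked in parallel cultures by sulforhodamine B total-protein staining.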

Read-out in experiment [13]: Monokine induced gamma interferon (MIG), CXCL9 (gene 4283)
Kind of experiment: BSK_KF3CT_MIG: BioMAP Diversity Plus: KF3CT Assay for Monokine induced gamma interferon (MIG) Biomarker Activity (AID 2284248). To be noted: primary human keratinocytes with fibroblasts. In short, it runs like this: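 Human keratinocyte plus foreskin fibroblast primary co-culture dosed with test chemical for 24 h; MIG level measured by ELISA and fitted in the positive direction against DMSO as baseline.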

Read-out in experiment [14]: Vascular cell adhesion molecule 1 (VCAM1), VCAM1 (gene 7412)
Kind of experiment: BSK_BF4T_VCAM1: BioMAP Diversity Plus: BF4T Assay for Vascular cell adhesion molecule 1 (VCAM1) Biomarker Activity (AID 2284249). To be noted: primary human bronchial epithelial cells with fibroblasts. In outline: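 Human bronchial epithelial cell and dermal fibroblast co-culture exposed 24 h. VCAM-1 measured by ELISA; parallel SRB total-protein staining for cytotoxicity. Fitted in positive direction relative to DMSO.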

Read-out in experiment [15]: Collagen I, COL1A1 (gene 1277)
Kind of experiment: BSK_hDFCGF_CollagenI: BioMAP Diversity Plus: hDFCGF Assay for Collagen I Biomarker Activity (AID 2284250). To be noted: primary human foreskin fibroblasts. In outline:
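Cells were primary human foreskin fibroblasts treated for 24 h. Collagen I levels were then determined by ELISA and compared against DMSO controls.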

Read-out in experiment [16]: Interferon-inducible T-cell alpha chemoattractant (ITAC), CXCL11 (gene 6373)
Put plainly: BSK_hDFCGF_ITAC: BioMAP Diversity Plus: hDFCGF Assay for Interferon-inducible T-cell alpha chemoattractant (ITAC) Biomarker Activity (AID 2284251). To be noted: primary human foreskin fibroblasts. In outline: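 Fibroblasts (human foreskin, primary) are treated with chemical, cultured 24 h, then assayed for I-TAC by ELISA. Overt toxicity is checked in parallel cultures by sulforhodamine B staining of total protein at the same time point.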

Read-out in experiment [17]: Plasminogen activator inhibitor-1 (PAI1), SERPINE1 (gene 5054)
Put plainly: BSK_KF3CT_PAI1: BioMAP Diversity Plus: KF3CT Assay for Plasminogen activator inhibitor-1 (PAI1) Biomarker Activity (AID 2284252). The conditions noted are these: primary human keratinocytes with fibroblasts. In outline: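 Signal is PAI-1 detected by ELISA in a human skin-derived keratinocyte/fibroblast co-culture, 24 h after dosing; DMSO served as negative control and baseline.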

Read-out in experiment [18]: Monocyte Chemoattractant Protein-1 (MCP1), CCL2 (gene 6347)
Kind of experiment: BSK_IMphg_MCP1: BioMAP Diversity Plus: IMphg Assay for Monocyte Chemoattractant Protein-1 (MCP1) Biomarker Activity (AID 2284253). To be noted: primary human endothelial cells with macrophages. In short, it runs like this:
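Human venular endothelial cells co-cultured with macrophages; MCP-1 measured by ELISA 24 hours post-dose and fitted against DMSO. Cytotoxicity monitored by SRB total-protein staining in parallel cultures.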

Read-out in experiment [19]: Interleukin-8 (IL8), CXCL8 (gene 3576)
Kind of experiment: BSK_KF3CT_IL8: BioMAP Diversity Plus: KF3CT Assay for Interleukin-8 (IL8) Biomarker Activity (AID 2284254). The conditions noted are these: primary human keratinocytes with fibroblasts. In short, it runs like this: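 Human primary keratinocyte plus foreskin fibroblast co-culture dosed with test chemicals; IL-8 measured by ELISA 24 h after dosing. Activity fitted in the positive direction relative to DMSO negative control.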

Read-out in experiment [20]: Macrophage Inflammatory Protein-1 Alpha (MIP1a), CCL3 (gene 6348)
Put plainly: BSK_IMphg_MIP1a: BioMAP Diversity Plus: IMphg Assay for Macrophage Inflammatory Protein-1 Alpha (MIP1a) Biomarker Activity (AID 2284255). The conditions noted are these: primary human endothelial cells with macrophages. In short, it runs like this: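 Co-culture of human venular endothelial cells and macrophages exposed to compounds for 24 h; MIP-1a measured by ELISA relative to DMSO. Cytotoxicity assessed in parallel cultures by sulforhodamine B total-protein staining at 560 nm.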

For `C[C@]12C=CC(=O)C=C1CC[C@H]1[C@@H]3C[C@@H](O)[C@](O)(C(=O)CO)[C@@]3(C)C[C@H](O)[C@@]12F`, the AC50 in [1] was 23.6 µM (active); in experiment [2], 20.1 µM (active); in experiment [3] it was 23 µM (active); in [4], 25.6 µM (active); in experiment [5], 3.75 µM (active).
In the case of `S=P(N1CC1)(N1CC1)N1CC1`, the result in experiment [6], in experiment [7], in [9], in experiment [10], in experiment [11] and in [12] was inactive. For the same molecule, the AC50 in experiment [8] was 20.9 µM (active).
With `O=S(=O)(O)CCC(F)(F)C(F)(F)C(F)(F)C(F)(F)C(F)(F)C(F)(F)F`, the result in experiment [6], in experiment [7], in [8], in [9], in experiment [10] and in [11] was inactive. Further, the outcome in [12], in [13], in experiment [14], in experiment [15], in [16] and in experiment [17] was inactive. In addition, the outcome in experiment [18], in experiment [19] and in [20] was inactive. Also, the AC50 in experiment [16] was 1.38 µM (active).
On to `FC(F)=C(F)C(F)(F)C(F)(F)C(F)(F)C(F)(F)C(F)(F)C(F)(F)F`, for which the outcome in experiment [6], in experiment [7], in experiment [3], in [4], in [8] and in [9] was inactive. Besides, the outcome in [10], in experiment [11], in [12], in experiment [13], in experiment [14] and in experiment [15] was inactive. Besides, the result in experiment [16], in experiment [17], in experiment [18], in [19] and in experiment [20] was inactive.
In the case of `OCc1c[nH]c2ccccc12`, the outcome in experiment [6], in [7], in [8], in experiment [9], in [11] and in experiment [12] was inactive. The half-maximal activity concentration (AC50) in experiment [10] was 1.81 µM (active).
For `OC(O)(C(F)C(O)(O)C(F)(F)F)C(F)(F)F`, the result in experiment [6], in [7], in experiment [4], in [9], in [11] and in [12] was inactive. Also, the outcome in experiment [13], in experiment [14], in experiment [15], in [17], in [18] and in experiment [19] was inactive. Further, the concentration at half-maximal activity (AC50) is 13.4 µM (active) in experiment [3]; 46.7 µM (active) and 30 µM (active) in experiment [8]; 40.6 µM (active) and 22.3 µM (active) in experiment [10]; 8.03 µM (active) and 15 µM (active) in experiment [16]; 5.44 µM (active) and 7.95 µM (active) in experiment [20].
Consider `FC(F)C(F)(F)COCC1CO1` (centres undefined), for which the result in experiment [6], in [7], in experiment [8], in experiment [9], in [10] and in experiment [11] was inactive. Further, the result in experiment [12], in [13], in [14], in [15], in experiment [16] and in experiment [17] was inactive. Further, the result in [18], in experiment [19] and in experiment [20] was inactive.
Take `C[Si](C)(C)C(F)(F)C(F)(F)C(F)(F)F`: the result in experiment [6], in experiment [7], in experiment [8], in experiment [9], in [10] and in [11] was inactive. Besides, the result in experiment [12], in experiment [13], in experiment [14], in experiment [15], in experiment [16] and in experiment [17] was inactive. The outcome in experiment [18], in [19] and in experiment [20] was inactive.
Take `COc1cc2c(c(OC)c1OC)-c1ccc(OC)c(=O)cc1[C@@H](NC(C)=O)CC2`: the AC50 in experiment [1] was 0.0535 µM (active); in [2] it was 0.00988 µM (active); in experiment [3] it was 0.0228 µM (active); in [4], 0.0224 µM (active); in experiment [5], 0.0339 µM (active).
